Reference: PubChem BioAssay (NCATS)
Records with an inconclusive call do not appear. The source made the active and inactive calls. The call rests on the fitted dose curve; in most records, active means well fitted curve in the direction sought with a large enough effect; inconclusive means small, poorly fitted or top-dose-only effect, or another doubt; inactive means no such curve, though single readings can be large; an effect the other way counts as inactive or inconclusive.

Legend:
[1] = Quantitative High-Throughput drug screen in 47 multiple myeloma cell lines against the NCATS MIPE library collection: Delta47_JCRB cell viability assay (AID 1918925; further: nearly all actives have a fitted effect of over 45% in size; further: potency means the concentration at half of the fitted maximal effect)
How it was run: (§1)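 Luminescent ATP measurement with CellTiter-Glo gives viability, scaled between DMSO-only wells (100%) and media-only wells (0%). Cells, 500 per well, faced library compounds for 48 hours at 37C.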

[2] = Quantitative High-Throughput drug screen in 47 multiple myeloma cell lines against the NCATS MIPE library collection: EJM_DSMZ cell viability assay (AID 1918926; further: nearly all actives have a fitted effect of over 30% in size; further: potency means the concentration at half of the fitted maximal effect)
How it was run: as §1

[3] = Quantitative High-Throughput drug screen in 47 multiple myeloma cell lines against the NCATS MIPE library collection: AMO1_DSMZ cell viability assay (AID 1918927; further: nearly all actives have a fitted effect of over 30% in size; further: potency means the concentration at half of the fitted maximal effect)
How it was run: as §1

[4] = Quantitative High-Throughput drug screen in 47 multiple myeloma cell lines against the NCATS MIPE library collection: Karpas417_ECACC cell viability assay (AID 1918961); settings: Karpas417 myeloma viability, CellTiter-Glo ATP luminescence, 48 h; viability (% of DMSO): at 45.8 µM (top of the series) unless noted; further: potency means the concentration at half of the fitted maximal effect
How it was run: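 CellTiter-Glo luminescence (ATP) after 48 h compound exposure, 37C/5% CO2; 500 cells/well; MIPE 4.0 approved/investigational drugs pinned in; DMSO = 100%, media only = 0% viability.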

[5] = Quantitative High-Throughput drug screen in 47 multiple myeloma cell lines against the NCATS MIPE library collection: ARD_JJKsccE7 cell viability assay (AID 1918929; further: potency means the concentration at half of the fitted maximal effect)
How it was run: as §1

[6] = Quantitative High-Throughput drug screen in 47 multiple myeloma cell lines against the NCATS MIPE library collection: KMM1_JCRB cell viability assay (AID 1918960); further: nearly all actives have a fitted effect of over 30% in size; further: potency means the concentration at half of the fitted maximal effect
How it was run: (§2)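 CellTiter-Glo luminescence after 48 h exposure gives viability, scaled between DMSO-only (100%) and media-only (0%) controls. Library compounds are pinned onto 500 myeloma cells per well, incubated at 37C with 5% CO2.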

[7] = Quantitative High-Throughput drug screen in 47 multiple myeloma cell lines against the NCATS MIPE library collection: Karpas620_DSMZ cell viability assay (AID 1918959); further: nearly all actives have a fitted effect of over 30% in size; further: potency means the concentration at half of the fitted maximal effect
How it was run: (§3)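 Steps: seed 500 cells per well; pin-transfer MIPE 4.0 library; incubate 48 h at 37C, 5% CO2, humidified; add CellTiter-Glo, 5 min room temperature; read luminescence.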

[8] = Quantitative High-Throughput drug screen in 47 multiple myeloma cell lines against the NCATS MIPE library collection: JIM3_ECACC cell viability assay (AID 1918963; further: nearly all actives have a fitted effect of over 35% in size; further: potency means the concentration at half of the fitted maximal effect)
How it was run: as §3

[9] = Quantitative High-Throughput drug screen in 47 multiple myeloma cell lines against the NCATS MIPE library collection: ARP1_JJKsccF8 cell viability assay (AID 1918928; further: potency means the concentration at half of the fitted maximal effect; nearly all actives have a fitted effect of over 40% in size)
How it was run: as §2

[10] = Quantitative High-Throughput drug screen in 47 multiple myeloma cell lines against the NCATS MIPE library collection: KHM11_PLB cell viability assay (AID 1918962); further: nearly all actives have a fitted effect of over 35% in size
How it was run: as §3

Measured: Potency

CCOc1cc(C=C2C(=O)N(c3ccccc3)N=C2C)cc(Cl)c1OCC(=O)OC
inactive: [3]
active: [1] 9.35 µM | [2] 18.7 µM | [4] 8.33 µM

CC(C)OC(=O)C1=CN(C(=O)c2ccc(F)c(F)c2)CC(C)(C)c2c1[nH]c1ccccc21
inactive: [1] | [2] | [5] | [6]

CN[C@@H](C)C(=O)N[C@H]1CCCC[C@H]2CC[C@@H](C(=O)N[C@@H](c3ccccc3)c3cn(CCCCc4ccc(CCCCn5cc([C@@H](NC(=O)[C@@H]6CC[C@@H]7CCCC[C@H](NC(=O)[C@H](C)NC)C(=O)N76)c6ccccc6)nn5)cc4)nn3)N2C1=O
active: [1] 3.72 µM | [2] 5.26 µM | [7] 14.8 µM

CN(C)c1ccc(Nc2nc(N)n(C(=O)c3c(F)cccc3F)n2)cc1
active: [1] 14.8 µM | [2] 20.9 µM | [3] 4.69 µM | [5] 20.9 µM | [6] 11.8 µM | [4] 1.66 µM | [8] 16.6 µM

CCC(C)N(C)C(=O)c1cc2ccccc2c(-c2ccccc2Cl)n1 (centres undefined)
inactive: [1] | [2] | [10]
active: [9] 0.296 µM

C[C@@H]1CN(Cc2ccc(F)cc2)[C@@H](C)CN1C(=O)c1cc2c(C(=O)C(=O)N(C)C)cn(C)c2cc1Cl
active: [1] 9.35 µM | [3] 29.6 µM | [5] 9.35 µM | [8] 13.2 µM

Cc1cccc(-c2[nH]c(C(C)(C)C)nc2-c2ccc3nccnc3c2)n1
active: [1] 3.32 µM | [3] 5.26 µM | [7] 6.62 µM | [6] 4.69 µM | [8] 2.64 µM

NC(=O)c1ccc(-c2nc(-c3ccc4c(c3)OCO4)c(-c3ccccn3)[nH]2)cc1
inactive: [1] | [5] | [7] | [8]
active: [6] 1.66 µM

CCOc1cc(N2CCC(O)CC2)ccc1Nc1ncc2c(n1)N(C)c1ccccc1C(=O)N2C
active: [1] 4.18 µM | [3] 1.32 µM | [9] 10.5 µM | [5] 1.05 µM | [7] 0.332 µM | [6] 1.18 µM | [8] 8.33 µM

C[C@H](NC(=O)Cc1cc(F)cc(F)c1)C(=O)N[C@@H]1C(=O)N(C)c2ccccc2-c2ccccc21
active: [1] 7.43 µM | [8] 18.7 µM
inactive: [7] | [6]

S=C(NCc1ccc2c(c1)OCO2)N1CCN(c2ncnc3c2oc2ccccc23)CC1
active: [1] 1.08 µM | [3] 2.7 µM | [9] 3.03 µM | [5] 0.855 µM | [7] 2.41 µM | [6] 1.36 µM | [4] 4.29 µM | [8] 5.4 µM

OCCn1cc(-c2cnc3nnn(Cc4ccc5ncccc5c4)c3n2)cn1
inactive: [1] | [3] | [5] | [7] | [8]

CCCS(=O)(=O)Nc1ccc(F)c(C(=O)c2c[nH]c3ncc(-c4ccc(Cl)cc4)cc23)c1F
active: [1] 8.33 µM | [8] 18.7 µM
inactive: [7] | [6]

Nc1cccc(S(=O)(=O)N2CCCN(S(=O)(=O)c3ccc4c(c3)OCCO4)CC2)c1
inactive: [5] | [7] | [6]
active: [1] 0.833 µM | [3] 4.18 µM
